Our source for the outcome and AC50 values is PubChem BioAssay (EPA / NIEHS).

The source made the active and inactive calls. How the source made its calls: active means hit-call score of the fitted dose curve at least 0.9, where 1 is the maximum; inactive means score below 0.9.

Read-out in assay [1]: C-C motif chemokine 2 (Homo sapiens) (UniProt P13500)
Briefly: BSK_KF3CT_MCP1: BioMAP Diversity Plus: KF3CT Assay for Monocyte Chemoattractant Protein 1 (MCP1/CCL2) Biomarker Activity (AID 2283073). The settings on record: primary human keratinocytes with fibroblasts; actives raise or lower the signal. In short, it runs like this: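 Human keratinocyte–foreskin fibroblast co-culture; MCP-1 measured by ELISA 24 h after dosing. Bidirectional fit vs DMSO; cytotoxicity tracked by SRB total protein in parallel cultures.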

Read-out in assay [2]: Matrix Metallopeptidase 9 (MMP9), MMP9 (gene 4318)
Kind of assay: BSK_KF3CT_MMP9: BioMAP Diversity Plus: KF3CT Assay for Matrix Metallopeptidase 9 (MMP9) Biomarker Activity (AID 2283074).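 On AC50: MMP9 protein level quantified by ELISA in the co-culture.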 Conditions: primary human keratinocytes with fibroblasts; actives raise or lower the signal. In short, it runs like this: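 Human keratinocyte/foreskin fibroblast co-culture; compound added; 24 h; MMP-9 by ELISA; bidirectional fit vs DMSO baseline.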

Read-out in assay [3]: urokinase plasminogen activator (uPA), PLAU (gene 5328)
Briefly: BSK_KF3CT_uPA: BioMAP Diversity Plus: KF3CT Assay for urokinase plasminogen activator (uPA) Biomarker Activity (AID 2283075). Conditions: primary human keratinocytes with fibroblasts; actives raise or lower the signal. In short, it runs like this: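 ELISA readout of uPA, analyzed for signal gain or loss relative to DMSO, from a human primary keratinocyte–foreskin fibroblast co-culture measured 24 h after chemical treatment.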

Read-out in assay [4]: CD40, CD40 (gene 958)
Kind of assay: BSK_LPS_CD40: BioMAP Diversity Plus: LPS Assay for CD40 Biomarker Activity (AID 2283076). The settings on record: primary human HUVEC with PBMC; actives raise or lower the signal. The method, boiled down: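 HUVEC plus PBMC co-culture stimulated with LPS; CD40 quantified by ELISA 24 h after compound dosing. Fitting was bidirectional relative to DMSO. SRB staining of parallel cultures flagged overt cytotoxicity.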

Read-out in assay [5]: E-selectin (Homo sapiens) (UniProt P16581)
Briefly: BSK_LPS_Eselectin: BioMAP Diversity Plus: LPS Assay for Eselectin Biomarker Activity (AID 2283077). The settings on record: primary human HUVEC with PBMC; actives raise or lower the signal. In short, it runs like this: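 Human umbilical vein endothelial cells co-cultured with PBMC under LPS stimulation; cell-surface E-selectin measured by ELISA 24 h after dosing. Change in either direction versus DMSO, with SRB total-protein staining in parallel cultures for cytotoxicity.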

Read-out in assay [6]: Interleukin-8 (IL8), CXCL8 (gene 3576)
Briefly: BSK_LPS_IL8: BioMAP Diversity Plus: LPS Assay for Interleukin-8 (IL8) Biomarker Activity (AID 2283078). Conditions: primary human HUVEC with PBMC; actives raise or lower the signal. The method, boiled down: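 Human umbilical vein endothelial cells co-cultured with PBMC, LPS-stimulated, exposed to compound for 24 h. IL-8 quantified by ELISA; fitted in both directions against DMSO, with SRB total-protein staining of parallel cultures for cytotoxicity.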

A short description of assay [7]: BSK_LPS_SRB: Viability Assessment in the BioMAP Diversity Plus: LPS Assay (AID 2283079).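 Further: total protein by sulforhodamine B absorbance as a cytotoxicity measure; measured one day after compound addition; fitted in both directions against DMSO so loss or gain of signal counts.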 Conditions: primary human HUVEC with PBMC. In short, it runs like this:
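Co-culture of human umbilical vein endothelial cells and PBMC, read 24 h after dosing. Total protein by 0.1% SRB staining after 10% TCA fixation, absorbance at 560 nm; bidirectional fit against DMSO.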

Read-out in assay [8]: Interleukin-1 alpha (IL1a), IL1A (gene 3552)
Kind of assay: BSK_LPS_IL1a: BioMAP Diversity Plus: LPS Assay for Interleukin-1 alpha (IL1a) Biomarker Activity (AID 2283080). Conditions: primary human HUVEC with PBMC; actives raise or lower the signal. The method, boiled down:
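Human umbilical vein endothelial cells co-cultured with PBMC and stimulated with LPS; IL-1a measured by ELISA 24 h after dosing. Bidirectional fitting against DMSO; cytotoxicity checked by SRB staining in parallel cultures.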

Read-out in assay [9]: Monocyte Chemoattractant Protein-1 (MCP1), CCL2 (gene 6347)
Kind of assay: BSK_LPS_MCP1: BioMAP Diversity Plus: LPS Assay for Monocyte Chemoattractant Protein-1 (MCP1) Biomarker Activity (AID 2283081). The settings on record: primary human HUVEC with PBMC; actives raise or lower the signal. In short, it runs like this: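 Human umbilical vein endothelial cells co-cultured with PBMC, LPS-stimulated; secreted MCP-1 measured by ELISA 24 h after compound addition. Bidirectional curve fitting against DMSO baseline; SRB total-protein staining in parallel cultures for cytotoxicity.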

The nature of assay [10]: BSK_LPS_PGE2: BioMAP Diversity Plus: LPS Assay for Prostaglandin E2 (PGE2) Biomarker Activity (AID 2283082). The settings on record: primary human HUVEC with PBMC; actives raise or lower the signal. The method, boiled down: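 Endpoint derived from bidirectional curve fitting versus DMSO of ELISA-measured PGE2 in LPS-stimulated human primary vascular co-culture (HUVEC with PBMC) harvested at 24 h.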

Read-out in assay [11]: Macrophage colony-stimulating factor (MCSF), CSF1 (gene 1435)
Briefly: BSK_LPS_MCSF: BioMAP Diversity Plus: LPS Assay for Macrophage colony-stimulating factor (MCSF) Biomarker Activity (AID 2283083). Conditions: primary human HUVEC with PBMC; actives raise or lower the signal. In short, it runs like this:
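HUVEC–PBMC co-culture, M-CSF measured by ELISA 24 h after chemical dosing. Fitted in both directions relative to DMSO as negative control; overt cytotoxicity assessed by SRB total-protein staining in parallel cultures.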

Read-out in assay [12]: Tissue Factor, F3 (gene 2152)
Kind of assay: BSK_LPS_TissueFactor: BioMAP Diversity Plus: LPS Assay for Tissue Factor Biomarker Activity (AID 2283084). Conditions: primary human HUVEC with PBMC; actives raise or lower the signal. The method, boiled down:
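Human umbilical vein endothelial cells co-cultured with PBMC were dosed with compound. Cell-surface CD142 was measured by ELISA 24 h later. Activity was fitted bidirectionally against DMSO, with SRB total-protein staining in parallel cultures for cytotoxicity.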

Read-out in assay [13]: Tumor necrosis factor (Homo sapiens) (UniProt P01375)
Kind of assay: BSK_LPS_TNFa: BioMAP Diversity Plus: LPS Assay for Tumour Necrosis Factor alpha (TNFa) Biomarker Activity (AID 2283085). The settings on record: primary human HUVEC with PBMC; actives raise or lower the signal. In short, it runs like this:
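Primary human vascular co-culture of HUVEC and PBMC; TNFa ELISA 24 h after treatment, analysed as increase or decrease relative to DMSO control.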

Read-out in assay [14]: Vascular cell adhesion molecule 1 (VCAM1), VCAM1 (gene 7412)
Kind of assay: BSK_LPS_VCAM1: BioMAP Diversity Plus: LPS Assay for Vascular cell adhesion molecule 1 (VCAM1) Biomarker Activity (AID 2283086). Conditions: primary human HUVEC with PBMC; actives raise or lower the signal. In short, it runs like this:
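Primary human vascular co-culture (umbilical vein endothelium plus PBMC) stimulated with LPS received chemical; 24 h later VCAM-1 was read by ELISA. Overt cytotoxicity was assessed by sulforhodamine B staining of parallel cultures at the same time point.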

Read-out in the next assay: CD38, CD38 (gene 952)
Briefly: BSK_SAg_CD38: BioMAP Diversity Plus: SAg Assay for CD38 Biomarker Activity (AID 2283087). The settings on record: primary human HUVEC with PBMC; actives raise or lower the signal. The method, boiled down:
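Fluorescence ELISA of cell-surface CD38 served as the read-out, with either increase or decrease fitted against DMSO controls. Cells were a human umbilical vein endothelium plus PBMC co-culture under SEB/TSST-1 stimulation, measured 24 h after dosing.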

Read-out in assay [15]: CD40, CD40 (gene 958)
Briefly: BSK_SAg_CD40: BioMAP Diversity Plus: SAg Assay for CD40 Biomarker Activity (AID 2283088). Conditions: primary human HUVEC with PBMC; actives raise or lower the signal. In short, it runs like this:
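HUVEC plus PBMC co-culture, superantigen-activated, with CD40 read by ELISA 24 h after dosing. Curves fitted in both directions against DMSO. Overt cytotoxicity checked by parallel SRB total-protein staining.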

Read-out in the next assay: CD69, CD69 (gene 969)
Briefly: BSK_SAg_CD69: BioMAP Diversity Plus: SAg Assay for CD69 Biomarker Activity (AID 2283089). Conditions: primary human HUVEC with PBMC; actives raise or lower the signal. The method, boiled down: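 Endothelial/PBMC co-culture; chemical added; 24 h incubation; CD69 ELISA with fluorescence detection; bidirectional fit vs DMSO.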

Read-out in assay [16]: Monocyte Chemoattractant Protein-1 (MCP1), CCL2 (gene 6347)
Kind of assay: BSK_SAg_MCP1: BioMAP Diversity Plus: SAg Assay for Monocyte Chemoattractant Protein-1 (MCP1) Biomarker Activity (AID 2283090). Conditions: primary human HUVEC with PBMC; actives raise or lower the signal. The method, boiled down: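 MCP-1 levels in the endothelial–PBMC SAg co-culture were quantified by ELISA at 24 h post-dosing; both increases and decreases versus DMSO scored. Cytotoxicity monitored by SRB total protein in parallel cultures.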

Read-out in assay [17]: Monokine induced gamma interferon (MIG), CXCL9 (gene 4283)
Briefly: BSK_SAg_MIG: BioMAP Diversity Plus: SAg Assay for Monokine induced gamma interferon (MIG) Biomarker Activity (AID 2283092). The settings on record: primary human HUVEC with PBMC; actives raise or lower the signal. In short, it runs like this:
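Measures CXCL9 protein by ELISA in a human vascular primary-cell co-culture (umbilical vein endothelium with PBMC) 24 h after chemical addition. Activity is scored up or down from the DMSO control.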

Tumor necrosis factor (Homo sapiens), sequence (P01375 whole entry, looked up): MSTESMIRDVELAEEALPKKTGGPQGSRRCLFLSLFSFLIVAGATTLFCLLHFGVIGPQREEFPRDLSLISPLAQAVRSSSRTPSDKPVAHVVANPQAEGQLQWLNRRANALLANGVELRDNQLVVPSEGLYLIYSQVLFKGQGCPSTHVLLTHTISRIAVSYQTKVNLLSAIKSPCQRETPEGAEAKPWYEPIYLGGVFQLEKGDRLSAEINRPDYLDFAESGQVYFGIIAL
E-selectin (Homo sapiens), sequence (P16581 whole entry, looked up): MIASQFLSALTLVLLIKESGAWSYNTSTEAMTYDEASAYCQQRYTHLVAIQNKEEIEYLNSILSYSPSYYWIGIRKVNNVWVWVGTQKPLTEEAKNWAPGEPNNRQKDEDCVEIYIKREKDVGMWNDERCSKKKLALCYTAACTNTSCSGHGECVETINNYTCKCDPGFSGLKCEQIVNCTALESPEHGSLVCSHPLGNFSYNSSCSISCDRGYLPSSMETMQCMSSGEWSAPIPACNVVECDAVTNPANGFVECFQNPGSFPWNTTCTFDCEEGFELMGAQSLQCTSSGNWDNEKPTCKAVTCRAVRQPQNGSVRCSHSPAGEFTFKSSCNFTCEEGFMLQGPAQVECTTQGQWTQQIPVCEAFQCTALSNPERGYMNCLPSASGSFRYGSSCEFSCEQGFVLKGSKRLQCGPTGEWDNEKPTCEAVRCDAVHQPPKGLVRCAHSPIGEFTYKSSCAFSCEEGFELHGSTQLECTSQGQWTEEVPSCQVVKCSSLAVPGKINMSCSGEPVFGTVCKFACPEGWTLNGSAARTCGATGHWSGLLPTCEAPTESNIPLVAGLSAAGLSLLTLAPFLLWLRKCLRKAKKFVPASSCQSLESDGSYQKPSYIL

`CC(C)CCCCCCOC(=O)c1ccccc1C(=O)OCCCCCCC(C)C`: the outcome in [1] is “inactive”; in [2], “inactive”; in assay [3], “inactive”; with CD40, CD40 (gene 958) [4] it was “inactive”; in assay [5] it was “inactive”; in assay [6], “inactive”. Also, the outcome in assay [7], in assay [8], in assay [9], in [10], in assay [11] and in assay [12] was inactive. Further, the outcome was “inactive” in assay [13]; “inactive” in assay [14]; “inactive” with CD38, CD38 (gene 952); “inactive” with CD40, CD40 (gene 958) [15]; “inactive” with CD69, CD69 (gene 969); “inactive” in [16]. In addition, in [17], the outcome was inactive.
With `Cc1ccccc1N`, the outcome in assay [1] was “inactive”; in [2] it was “inactive”; in assay [3], “inactive”; in the assay with CD40, CD40 (gene 958) [4], “inactive”; in assay [5] it was “inactive”; in [6] it was “inactive”. In addition, the result in [7], in assay [8], in [9], in assay [10], in assay [11] and in assay [12] was inactive. The outcome in assay [13] was “inactive”; in assay [14], “inactive”; with CD38, CD38 (gene 952) it was “inactive”; in the assay with CD40, CD40 (gene 958) [15], “inactive”; with CD69, CD69 (gene 969), “inactive”; in assay [16], “inactive”. For the same molecule, in [17], the result was inactive.
One may read the AC50 as the concentration at which the activity in the assay is half-maximal. For the molecule `Nc1ccc(-c2ccc(N)c(Cl)c2)cc1Cl`, the outcome was “inactive” in assay [1]; “inactive” in assay [3]; “inactive” in the assay with CD40, CD40 (gene 958) [4]; “inactive” in assay [5]; “inactive” in [6]; “inactive” in [8]. The outcome is “inactive” in assay [9]; “inactive” in [10]; “inactive” in assay [11]; “inactive” in assay [12]; “inactive” in [13]; “inactive” with CD38, CD38 (gene 952). Further, the outcome with CD40, CD40 (gene 958) [15] is “inactive”; in the assay with CD69, CD69 (gene 969) it was “inactive”; in assay [16] it was “inactive”; in [17], “inactive”. Besides, the AC50 is 4.21 µM (active) in assay [2], 7.78 µM (active) in assay [7] and 1.85 µM (active) in [14].
